PubChem BioAssay (NCI)
This is part of a sample that, as a whole, favours compounds with a hit. Of some 79,000 tested, about 15% had one in any assay. The source made the active and inactive calls. No stated cut-off is given here; in the data, active means growth inhibition above about 70%; inactive means the rest.

Legend:
[1] = NCI Yeast Anticancer Drug Screen. Data for the rad52 strain (AID 147);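 further: 0% = growth of vehicle-treated control cultures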; conditions: S. cerevisiae rad52 mutant growth inhibition, stronger effect = higher value
Method in brief: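 DNA repair-defective yeast; compound exposure; growth scored against vehicle controls.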

[2] = NCI Yeast Anticancer Drug Screen. Data for the wt1 strain (AID 149);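 further: 0% = growth of vehicle-treated wt1 cultures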; conditions: S. cerevisiae wt1 strain (SPY 50644) growth inhibition, stronger effect = higher value
Method in brief: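 Vehicle-normalised growth inhibition; strain wt1; compound exposure.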

[3] = NCI Yeast Anticancer Drug Screen. Data for the rad50EPP+ strain (AID 151);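 further: 0% = growth of vehicle-treated control cultures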; conditions: S. cerevisiae rad50 mutant strain, stronger effect = higher value
Method in brief: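 rad50EPP+ yeast treated with test compounds. Readout: growth vs vehicle control.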

[4] = NCI Yeast Anticancer Drug Screen. Data for the mgt1 strain (AID 153); conditions: S. cerevisiae mgt1 mutant growth inhibition, stronger effect = higher value
Method in brief: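 Growth inhibition relative to vehicle controls was scored for the mgt1 yeast strain after compound exposure.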

[5] = NCI Yeast Anticancer Drug Screen. Data for the rad50 strain (AID 155);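 further: 0% = growth of vehicle-only cultures of the same strain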; conditions: S. cerevisiae rad50 strain growth inhibition, stronger effect = higher value
Method in brief: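 A DNA repair-deficient yeast mutant serves as the test organism; compound-induced growth inhibition is calculated against vehicle-treated cells.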

[6] = NCI Yeast Anticancer Drug Screen. Data for the mec2-1 strain (AID 157); conditions: S. cerevisiae mec2-1 strain, stronger effect = higher value
Method in brief: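 Growth inhibition is read against vehicle-treated controls after compound exposure of the mec2-1 yeast strain, which is defective in DNA damage repair or cell cycle control.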

[7] = NCI Yeast Anticancer Drug Screen. Data for the rad14 strain (AID 159);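 further: 0% = growth of vehicle-treated control cultures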; conditions: S. cerevisiae rad14 strain growth inhibition, stronger effect = higher value
Method in brief: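 Vehicle-treated cultures served as the baseline for growth inhibition of a DNA repair-mutant yeast strain exposed to each compound.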

[8] = NCI Yeast Anticancer Drug Screen. Data for the sgs1 mgt1 strain (AID 161);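 further: 0% = growth of cultures given vehicle only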; conditions: S. cerevisiae sgs1 mgt1 strain, stronger effect = higher value
Method in brief: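 Compounds are added to genetically altered yeast, and growth is compared with cultures given vehicle alone to give percent inhibition.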

[9] = NCI Yeast Anticancer Drug Screen. Data for the cln2 rad14 strain (AID 165);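 further: 0% = growth equal to vehicle treated cultures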; conditions: S. cerevisiae cln2 rad14 strain, stronger effect = higher value
Method in brief: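 Growth inhibition, relative to vehicle-treated controls, is the read-out. The test organism is a yeast strain with defined genetic alterations, cln2 rad14.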

[10] = NCI Yeast Anticancer Drug Screen. Data for the bub3 strain (AID 167); conditions: S. cerevisiae bub3 mutant strain, stronger effect = higher value
Method in brief: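 Inhibition values come from growth of compound-treated mutant yeast normalised to vehicle-treated controls.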

[11] = NCI Yeast Anticancer Drug Screen. Data for the wt2 strain (AID 169);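 further: 0% = growth of vehicle-treated yeast cultures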; conditions: S. cerevisiae wt2 strain growth inhibition, stronger effect = higher value
Method in brief: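 Compound exposure of yeast; growth compared with vehicle controls; inhibition reported.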

[12] = NCI Yeast Anticancer Drug Screen. Data for the mlh1 strain (AID 171);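 further: 0% = growth of vehicle-treated control cultures of the same strain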; conditions: S. cerevisiae mlh1 strain growth inhibition, stronger effect = higher value
Method in brief: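 Compounds are applied to a genetically altered yeast strain, and its growth is compared with that of vehicle-treated cultures to give percent inhibition.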

[13] = NCI Yeast Anticancer Drug Screen. Data for the sgs1 strain (AID 173);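 further: 0% = growth of vehicle-only control cultures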; conditions: S. cerevisiae sgs1 mutant, stronger effect = higher value
Method in brief: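 Compounds applied to genetically altered yeast; growth compared with vehicle-treated cultures to give % inhibition.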

[14] = NCI Yeast Anticancer Drug Screen. Data for the mlh1 rad18 strain (AID 175); conditions: S. cerevisiae mlh1 rad18 strain growth inhibition, stronger effect = higher value
Method in brief: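 Cells of a genetically altered yeast strain, deficient in DNA damage repair, were treated with compound. Their growth was then compared with that of vehicle-treated cultures to give inhibition.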

[15] = NCI Yeast Anticancer Drug Screen. Data for the rad18 strain (AID 177); conditions: S. cerevisiae rad18 mutant growth inhibition, stronger effect = higher value
Method in brief: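 Compounds are applied to a repair-deficient yeast strain, and growth is compared with that of vehicle-treated cultures to give percent inhibition.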

[16] = NCI Yeast Anticancer Drug Screen. Data for the CLN2oe strain (AID 163);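 further: 0% = growth of vehicle-only control cultures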; conditions: S. cerevisiae CLN2oe strain, stronger effect = higher value
Method in brief: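 Compound-treated yeast; growth vs vehicle ctrl = % inhibition. Genetically altered strain (cell-cycle control).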

[17] = at 5.0 µM (retest, dose inferred, filed as 0.5)
[18] = at 50.0 µM (retest, dose inferred, filed as 5.0)

Measured: growth inhibition

CC[n+]1oc(C(=O)c2ccc(Cl)cc2)c(-c2ccccc2)c1-c1ccccc1.[Cl][Fe]([Cl])([Cl])[Cl]
inactive: [1]; at 1.2 µM 4% | [1]; at 3.7 µM 15% | [1]; at 11.0 µM 32% | [1]; at 33.0 µM 57% | [2]; at 1.2 µM 1% | [2]; at 3.7 µM -1% | [2]; at 11.0 µM 4% | [2]; at 33.0 µM 20% | [2]; at 100.0 µM 54% | [3]; at 1.2 µM 16% | [3]; at 3.7 µM 37% | [4]; at 1.2 µM -2% | [4]; at 3.7 µM -3% | [4]; at 11.0 µM -3% | [4]; at 33.0 µM -1% | [4]; at 100.0 µM 48% | [5]; at 1.2 µM 5% | [5]; at 3.7 µM 8% | [5]; [17] 36% | [5]; at 11.0 µM 41% | [5]; at 33.0 µM 62% | [6]; at 1.2 µM 3% | [6]; at 3.7 µM 1% | [6]; [17] 22% | [6]; at 11.0 µM 11% | [6]; at 33.0 µM 26% | [6]; [18] 57% | [6]; at 100.0 µM 69% | [7]; at 1.2 µM 2% | [7]; at 3.7 µM 6% | [7]; at 11.0 µM 12% | [7]; at 33.0 µM 28% | [7]; at 100.0 µM 57% | [8]; [17] 34% | [9]; [17] 17% | [9]; [18] 57% | [9]; at 50.0 µM 68.2% | [10]; at 1.2 µM -5% | [10]; at 3.7 µM -1% | [10]; [17] 13% | [10]; at 11.0 µM 8% | [10]; at 33.0 µM 25% | [10]; at 50.0 µM 67.5% | [10]; at 100.0 µM 65% | [11]; at 1.2 µM 0% | [11]; at 3.7 µM -2% | [11]; at 11.0 µM -3% | [11]; at 33.0 µM 13% | [11]; at 100.0 µM 59% | [12]; at 1.2 µM 4% | [12]; at 3.7 µM 1% | [12]; at 11.0 µM 9% | [12]; at 33.0 µM 31% | [13]; at 1.2 µM 0% | [13]; at 3.7 µM -1% | [13]; at 11.0 µM 18% | [13]; at 33.0 µM 59% | [14]; [17] 27% | [15]; at 1.2 µM 4% | [15]; at 3.7 µM 7% | [15]; at 11.0 µM 24% | [15]; at 33.0 µM 49%
active: [1]; at 100.0 µM 75% | [3]; at 11.0 µM 75% | [3]; at 33.0 µM 93% | [3]; at 100.0 µM 99% | [5]; [18] 72% | [5]; at 50.0 µM 82% | [5]; at 100.0 µM 77% | [6]; at 50.0 µM 80% | [8]; [18] 79% | [8]; at 50.0 µM 89.3% | [10]; [18] 70% | [12]; at 100.0 µM 74% | [13]; at 100.0 µM 87% | [14]; [18] 78% | [14]; at 50.0 µM 94.2% | [15]; at 100.0 µM 79%

CC(=O)Nc1ccc(/C=C/[N+](=O)[O-])cc1
inactive: [1]; at 1.2 µM 19% | [1]; at 3.7 µM 23% | [1]; at 11.0 µM 43% | [1]; at 33.0 µM 69% | [2]; at 1.2 µM -1% | [2]; at 3.7 µM -3% | [2]; at 11.0 µM -4% | [2]; at 33.0 µM 6% | [3]; at 1.2 µM 22% | [3]; at 3.7 µM 42% | [3]; at 11.0 µM 51% | [4]; at 1.2 µM -2% | [4]; at 3.7 µM -4% | [4]; at 11.0 µM -1% | [4]; at 33.0 µM 20% | [5]; at 1.2 µM 31% | [5]; at 3.7 µM 35% | [5]; [17] -66% | [5]; at 11.0 µM 67% | [6]; at 1.2 µM -1% | [6]; at 3.7 µM -2% | [6]; [17] -42% | [6]; at 11.0 µM 14% | [6]; at 33.0 µM 3% | [6]; [18] 33% | [6]; at 50.0 µM 53.4% | [7]; at 1.2 µM 2% | [7]; at 3.7 µM 11% | [7]; at 11.0 µM 18% | [7]; at 33.0 µM 40% | [8]; [17] -43% | [8]; at 50.0 µM 47.6% | [16]; at 1.2 µM -3% | [16]; at 3.7 µM -1% | [16]; at 11.0 µM 3% | [16]; at 33.0 µM 10% | [9]; [17] -55% | [9]; [18] -19% | [9]; at 50.0 µM 46.2% | [10]; at 1.2 µM -4% | [10]; at 3.7 µM -5% | [10]; [17] -61% | [10]; at 11.0 µM 1% | [10]; at 33.0 µM 6% | [10]; [18] 43% | [10]; at 50.0 µM 68.8% | [12]; at 1.2 µM -1% | [12]; at 3.7 µM -6% | [12]; at 11.0 µM 1% | [12]; at 33.0 µM 22% | [13]; at 1.2 µM -3% | [13]; at 3.7 µM 11% | [13]; at 11.0 µM 15% | [13]; at 33.0 µM 52% | [14]; [17] -96% | [15]; at 1.2 µM 3% | [15]; at 3.7 µM 6% | [15]; at 11.0 µM 12% | [15]; at 33.0 µM 25%
active: [1]; at 100.0 µM 97% | [2]; at 100.0 µM 75% | [3]; at 33.0 µM 72% | [3]; at 100.0 µM 82% | [4]; at 100.0 µM 99% | [5]; at 33.0 µM 91% | [5]; [18] 94% | [5]; at 50.0 µM 85% | [5]; at 100.0 µM 98% | [6]; at 100.0 µM 95% | [7]; at 100.0 µM 99% | [8]; [18] 72% | [16]; at 100.0 µM 71% | [10]; at 100.0 µM 72% | [12]; at 100.0 µM 96% | [13]; at 100.0 µM 99% | [14]; [18] 91% | [14]; at 50.0 µM 94% | [15]; at 100.0 µM 92%
